According to PubChem BioAssay AID2098 (Broad Institute, 2009):
Screen size: about 300,000 compounds; about 2,300 (0.77%) were called active.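 How the source made its calls: active means more than half of replicate wells show activity change below -50%, luminescence cut by over half; inconclusive means some wells, but at most half, below -50%; inactive means no replicate well below -50%.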 For the sample, actives were picked, then their nearest neighbours and some compounds at random.

test: blocking HSF1-driven luciferase expression – cell-based, NIH3T3, luminescence, primary screen (AID 2098); details: NIH3T3-HGL HSE-luciferase, MG132-induced, luminescence 8 h; active compounds read low; screened at 7.5 µM (by protocol);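 further: luciferase reports HSF-1 transcriptional activity via heat shock element; 0% = median of DMSO wells and -100% = zero luminescence signal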

SMILES	activity change, negative = inhibition
COc1ccc(C(=O)c2c3ccc([N+](=O)[O-])cc3[n+]([O-])n2CCCN)cc1	13.3% (inactive)
CCc1ccc(NC(=O)CC2C(=O)NCCN2C(=S)Nc2ccccc2)cc1 (configuration not stated)	-1.21% (inactive)
CC(=O)c1ccc(S(=O)(=O)Nc2ccc(-c3ccc4nncn4n3)cc2)cc1	2.56% (inactive)
Cc1ccc(-c2csc(NC(=O)C3=COCCO3)n2)cc1C	14.3% (inactive)
COC(=O)C1=CN(C)C=C(C(=O)OC)C1c1ccc(Cl)cc1Cl	6.26% (inactive)
COc1ccc(N(CC(=O)NC2CCCCCCC2)S(=O)(=O)c2c(C)nn(C)c2C)cc1	-60.7% (active)
O=C(CCl)Nc1ccc(Sc2ccc(NC(=O)CCl)cc2)cc1	-61.6% (active)
Cc1cccc(N=C2NN=C(c3c[nH]c4ccccc34)CS2)c1	14.3% (inactive)
COc1cc(/C=N/n2c(C)n[nH]c2=S)ccc1OCc1ccccc1	-2.45% (inactive)
COc1ccc2c(c1)CCNC2Cc1ccc(OC)c(O)c1 (configuration not stated)	0.52% (inactive)
COc1cccc(CCNC(=O)COc2cccc3c2OC(C)(C)C3)c1	-0.825% (inactive)
Cc1ccc(CS(=O)(=O)c2ncc(Cl)c(C(=O)Nc3nnc(C)s3)n2)cc1	-63.4% (active)
O=C(COC(=O)Cc1c[nH]c2ccccc12)NCCc1ccccc1	-4.81% (inactive)
COc1ccc(/C=N/NC(=O)Nc2ccc3nsnc3c2)c(OC)c1	15.1% (inactive)
Clc1ccc(Nc2ccc3ccccc3n2)cc1	6.43% (inactive)
CCOc1ccc(N(CC(=O)NC2CCCCCC2)S(=O)(=O)c2c(C)[nH]c(=O)[nH]c2=O)cc1	-0.37% (inactive)
O=[N+]([O-])c1cccc(C=NN=Cc2ccccc2O)c1	-25.2% (inactive)
O=S(=O)(Nc1ccc(-c2ccc(N3CCOCC3)nn2)cc1)c1cc(Cl)ccc1Cl	11.6% (inactive)
COc1ccc(-c2cn(-c3ccc(OC)cc3)c(=S)[nH]2)cc1	9.62% (inactive)

SMILES	activity change, negative = inhibition
CCOC(=O)c1c(C)[nH]c2c1-c1ccccc1C(=O)C2=O	-91.5% (active)
O=C(c1cc(-c2ccco2)nc2ccccc12)N(Cc1nnc(-c2ccc(Cl)cc2)o1)C1CC1	8.92% (inactive)
CCC(=O)N1c2ccccc2NC2=C(C(=O)CCC2)C1c1ccco1 (configuration not stated)	-0.999% (inactive)
NC(=O)C1=C[C@H](c2csc3ccccc23)C[C@H](OCc2ccc(CO)cc2)O1	5.45% (inactive)
Cn1c(-c2sc3cc(C(F)(F)F)cnc3c2-c2ccccc2)n[nH]c1=S	-4.57% (inactive)
CC(C)N(Cc1nnc(-c2ccc(Cl)cc2)o1)C(=O)C1=COCCO1	-0.126% (inactive)
Cc1ccc(N2CC(C(=O)N3CCC4(CC3)CC(=O)c3ccccc3O4)CC2=O)cc1C (configuration not stated)	-2.92% (inactive)
COc1ccc(-c2nc(-c3ccccc3)no2)c(OC)c1	-66.8% (active)
Cc1cc(/C=N/n2cnnc2)c(C)n1-c1ccc2ncccc2c1	-11.6% (inactive)
Cc1ccc(C)c(N2CCN(C(=O)CCCCCn3c(=S)[nH]c4ccc(N5CCOCC5)cc4c3=O)CC2)c1	-73.3% (active)
CCCNC(=S)N1CCCC(c2nc3ccccc3[nH]2)C1 (configuration not stated)	-82% (active)
Cc1cccc(C2=N/C(=C/c3cccs3)C(=O)O2)c1	-10.1% (inactive)
COc1ccc(C(=O)N/N=C2\CCS(=O)(=O)c3ccc(F)cc32)cc1OC	9.4% (inactive)
Cc1cc(Br)ccc1NC(=O)CN(C)C(=O)CN1C(=O)NC2(CCCC2)C1=O	-4.3% (inactive)
COc1ccccc1NC(=O)[C@H](COCc1ccccc1)NC(=O)OC(C)(C)C	-65.5% (active)
O=C(Nc1ccc(C(=O)O)c(O)c1)c1ccccc1	2.77% (inactive)
COc1cccc(/C=C/C(=O)OCC(=O)N2CCCc3ccccc32)c1	0.601% (inactive)
C/C(=N\Nc1nncc2ccccc12)c1ccc(Cl)c([N+](=O)[O-])c1	-54.9% (active)
COc1ccc(CCNC(=O)Cc2ccc(C)cc2)cc1OC	-5.1% (inactive)

SMILES	activity change, negative = inhibition
CN(Cc1c(F)cccc1Cl)C(=O)CNC(=O)c1ccc2c(c1)OCO2	2.65% (inactive)
O=C(CS(=O)(=O)Cc1ccccc1)NCC1CCCO1 (configuration not stated)	-53.1% (active)
CCc1c(C)nc(N2CCN(Cc3ccccc3)CC2)[nH]c1=O	-0.365% (inactive)
O=C(N/N=C/c1ccc([N+](=O)[O-])o1)c1cccc(S(=O)(=O)N2CCOCC2)c1	6.48% (inactive)
O=[N+]([O-])c1cccc(S(=O)(=O)NCc2ccccn2)c1	-1.49% (inactive)
CC1(c2ccc(Cl)cc2Cl)NC(=O)N(CC(=O)Nc2cccnc2Cl)C1=O (configuration not stated)	1.88% (inactive)
CCOc1ccc(NC(=O)CN(C)C(=O)COc2cccc(CC)c2)cc1OCC	3.71% (inactive)
CCn1cc(CN2CCC(C(=O)Nc3cccc(-c4cccc(Cl)c4)c3)CC2)cn1	13.5% (inactive)
CCOc1ccc(S(=O)(=O)Nc2cccc(C(=O)NCC3(N4CCCCC4)CCCCC3)c2)cc1	-3.29% (inactive)
CCOc1ccccc1NS(=O)(=O)c1c[nH]c(C(=O)OC)c1	-51.6% (active)
Cc1ccn2c(=O)nc(SCC(=O)NCc3ccc(F)cc3)nc2c1	4.59% (inactive)
O=C(Nc1cccc2c1CCCC2)c1ccc(F)cc1	-2.27% (inactive)
CCCCC(CC)CNC(=O)CCCCn1c(=O)[nH]c2ccsc2c1=O (configuration not stated)	1.08% (inactive)
O=C(NCc1ccccc1)c1ccc(CNc2c(N3CCCC3)c(=O)c2=O)cc1	-3.59% (inactive)
O=C(NC1CCCCC1)c1ccc(-c2ccc(Cl)cc2)o1	43.4% (inactive)
CCN(CC)CCNC(=O)CCCCCn1c(=O)[nH]c2cc(C(=O)OC)ccc2c1=O	-8.49% (inactive)
CCN(CC(=O)Nc1ccc(NC(C)=O)cc1)C(=O)C1CC(=O)N(Cc2ccc(C)cc2)C1 (configuration not stated)	-0.586% (inactive)
O=C(CSc1ccccc1F)NC1CCS(=O)(=O)C1 (configuration not stated)	-68.8% (active)
COc1ccc(-n2nnnc2-c2nc3ccccc3s2)cc1	-65.3% (active)
